Experimental data as given in PubChem BioAssay.
Unmarked numbers belong to inactive results. Calls of active or inactive are those of the source.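 Rule for the calls: active = thallium flux through the channel raised or lowered by more than 3 SD from vehicle-only wells, actives on both sides; inactive = the rest.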

What was measured:
Assay in all cases: modulators of BK channel variants, profiling panel, selectivity assay, cell-based, U2OS BacMam, thallium flux, beta subunits (AID 1259406);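 note: initial slope of Thallos dye fluorescence rise after thallium is added; log ratio against the mean of 0.3% DMSO vehicle wells on the same plate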
F380Y = settings: at 30 µM
F380Y/beta1 = settings: at 30 µM
F380Y/beta2Delta = settings: at 30 µM
F380Y/beta4 = settings: at 30 µM
[1] = molecular target: Calcium-activated potassium channel subunit alpha-1 (Homo sapiens) + Leucine-rich repeat-containing protein 26 (Homo sapiens) (UniProt Q12791+Q2I0M4); settings: F380Y/Slo1WT/gamma1, at 30 µM
R275C = settings: at 30 µM
R275C/beta1 = settings: at 30 µM
R275C/beta2Delta = settings: at 30 µM
R275C/beta4 = settings: at 30 µM
R275C/Slo1WT/beta2 = settings: at 30 µM

Chain of Calcium-activated potassium channel subunit alpha-1 (Homo sapiens) + Leucine-rich repeat-containing protein 26 (Homo sapiens) (Q2I0M4 whole entry, looked up, one chain of several): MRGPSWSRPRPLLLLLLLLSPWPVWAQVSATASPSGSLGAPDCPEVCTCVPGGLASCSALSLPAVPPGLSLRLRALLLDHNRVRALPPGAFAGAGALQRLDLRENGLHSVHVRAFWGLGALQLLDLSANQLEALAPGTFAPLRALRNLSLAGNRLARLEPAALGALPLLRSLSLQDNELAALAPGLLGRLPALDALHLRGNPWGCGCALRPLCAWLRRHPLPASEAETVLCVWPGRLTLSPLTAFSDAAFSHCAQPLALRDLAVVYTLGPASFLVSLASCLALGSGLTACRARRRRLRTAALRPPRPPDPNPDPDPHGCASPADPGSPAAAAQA

NC(Cc1ccc(OCc2ncc(C(F)(F)F)cc2Cl)cc1)=NOC(=O)c1ccccc1
log fold change Tl+ flux (F380Y): 0.0193 | log fold change Tl+ flux (F380Y/beta1): -0.00621 | log fold change Tl+ flux (F380Y/beta2Delta): 0.00968 | log fold change Tl+ flux (F380Y/beta4): -0.0023 | log fold change Tl+ flux [1]: -0.00749 | log fold change Tl+ flux (R275C): 0.0533 | log fold change Tl+ flux (R275C/beta1): 0.0113 | log fold change Tl+ flux (R275C/beta2Delta): 0.000291 | log fold change Tl+ flux (R275C/beta4): 0.00465 | log fold change Tl+ flux (R275C/Slo1WT/beta2): 0.0382

Cc1ccc(S(=O)(=O)N2Cc3ccccc3C(C)CC23CCCCC3)cc1 (stereo not given)
log fold change Tl+ flux (F380Y): -0.0732 | log fold change Tl+ flux (F380Y/beta1): -0.033 | log fold change Tl+ flux (F380Y/beta2Delta): -0.0539 | log fold change Tl+ flux (F380Y/beta4): -0.175 (active) | log fold change Tl+ flux [1]: -0.0898 | log fold change Tl+ flux (R275C): -0.0799 (active) | log fold change Tl+ flux (R275C/beta1): -0.119 (active) | log fold change Tl+ flux (R275C/beta2Delta): -0.0411 | log fold change Tl+ flux (R275C/beta4): -0.0534 | log fold change Tl+ flux (R275C/Slo1WT/beta2): 0.009

CCOC(=O)Cn1c(=O)ccc2c(C)cc(C)nc21
log fold change Tl+ flux (F380Y): 0.0287 | log fold change Tl+ flux (F380Y/beta1): -0.0128 | log fold change Tl+ flux (F380Y/beta2Delta): 0.0236 | log fold change Tl+ flux (F380Y/beta4): -0.0078 | log fold change Tl+ flux [1]: 0.0102 | log fold change Tl+ flux (R275C): -0.00247 | log fold change Tl+ flux (R275C/beta1): -0.0331 | log fold change Tl+ flux (R275C/beta2Delta): 0.00136 | log fold change Tl+ flux (R275C/beta4): 0.00241 | log fold change Tl+ flux (R275C/Slo1WT/beta2): -0.00135

Cc1nn(S(=O)(=O)c2ccccc2)c(C)c1Oc1ccc(Cl)cc1
log fold change Tl+ flux (F380Y): -0.154 (active) | log fold change Tl+ flux (F380Y/beta1): -0.178 (active) | log fold change Tl+ flux (F380Y/beta2Delta): -0.15 (active) | log fold change Tl+ flux (F380Y/beta4): -0.668 (active) | log fold change Tl+ flux [1]: -0.342 (active) | log fold change Tl+ flux (R275C): -0.199 (active) | log fold change Tl+ flux (R275C/beta1): -0.214 (active) | log fold change Tl+ flux (R275C/beta2Delta): -0.0399 | log fold change Tl+ flux (R275C/beta4): -0.114 (active) | log fold change Tl+ flux (R275C/Slo1WT/beta2): -0.0715

CCC(=NOc1ccc(C(F)(F)F)cn1)c1ccc(-c2ccccc2F)cc1
log fold change Tl+ flux (F380Y): 0.147 (active) | log fold change Tl+ flux (F380Y/beta1): -0.0225 | log fold change Tl+ flux (F380Y/beta2Delta): 0.0209 | log fold change Tl+ flux (F380Y/beta4): -0.0257 | log fold change Tl+ flux [1]: -0.0559 | log fold change Tl+ flux (R275C): -0.0194 | log fold change Tl+ flux (R275C/beta1): 0.00871 | log fold change Tl+ flux (R275C/beta2Delta): 0.0154 | log fold change Tl+ flux (R275C/beta4): 0.0265 | log fold change Tl+ flux (R275C/Slo1WT/beta2): -0.0112

Cn1c(Sc2cnc(=S)[nH]c2-c2ccc(Cl)cc2)nnc1C(F)(F)F
log fold change Tl+ flux (F380Y): 0.000803 | log fold change Tl+ flux (F380Y/beta1): 0.0224 | log fold change Tl+ flux (F380Y/beta2Delta): 0.000625 | log fold change Tl+ flux (F380Y/beta4): -0.0336 | log fold change Tl+ flux [1]: 0.0434 | log fold change Tl+ flux (R275C): -0.0138 | log fold change Tl+ flux (R275C/beta1): -0.00364 | log fold change Tl+ flux (R275C/beta2Delta): -0.0183 | log fold change Tl+ flux (R275C/beta4): 0.0272 | log fold change Tl+ flux (R275C/Slo1WT/beta2): 0.0806

O=C(c1ccc(-c2cccs2)s1)c1ccc(F)cc1F
log fold change Tl+ flux (F380Y): -0.00876 | log fold change Tl+ flux (F380Y/beta1): 0.022 | log fold change Tl+ flux (F380Y/beta2Delta): 0.0129 | log fold change Tl+ flux (F380Y/beta4): 0.0546 | log fold change Tl+ flux [1]: 0.0119 | log fold change Tl+ flux (R275C): -0.00813 | log fold change Tl+ flux (R275C/beta1): 0.00849 | log fold change Tl+ flux (R275C/beta2Delta): 0.0495 | log fold change Tl+ flux (R275C/beta4): -0.00599 | log fold change Tl+ flux (R275C/Slo1WT/beta2): 0.0293

Cn1cnc2cccc(F)c2c1=N
log fold change Tl+ flux (F380Y): -0.0259 | log fold change Tl+ flux (F380Y/beta1): 0.000586 | log fold change Tl+ flux (F380Y/beta2Delta): -0.0156 | log fold change Tl+ flux (F380Y/beta4): 0.0474 | log fold change Tl+ flux [1]: 0.038 | log fold change Tl+ flux (R275C): 0.0169 | log fold change Tl+ flux (R275C/beta1): 0.0241 | log fold change Tl+ flux (R275C/beta2Delta): -0.00275 | log fold change Tl+ flux (R275C/beta4): 0.00326 | log fold change Tl+ flux (R275C/Slo1WT/beta2): 0.0172

O=C(CCN1CCOCC1)Nc1cc(Cl)cc(Cl)c1
log fold change Tl+ flux (F380Y): 0.0457 | log fold change Tl+ flux (F380Y/beta1): 0.0335 | log fold change Tl+ flux (F380Y/beta2Delta): 0.00661 | log fold change Tl+ flux (F380Y/beta4): 0.024 | log fold change Tl+ flux [1]: -0.0241 | log fold change Tl+ flux (R275C): 0.0216 | log fold change Tl+ flux (R275C/beta1): 0.0618 | log fold change Tl+ flux (R275C/beta2Delta): 0.0272 | log fold change Tl+ flux (R275C/beta4): 0.0419 | log fold change Tl+ flux (R275C/Slo1WT/beta2): -0.0333

COc1cc(NC(=S)Nc2cccc(C)n2)c(OC)cc1Cl
log fold change Tl+ flux (F380Y): 0.00134 | log fold change Tl+ flux (F380Y/beta1): -0.00183 | log fold change Tl+ flux (F380Y/beta2Delta): 0.043 | log fold change Tl+ flux (F380Y/beta4): 0.0519 | log fold change Tl+ flux [1]: -0.00641 | log fold change Tl+ flux (R275C): 0.00398 | log fold change Tl+ flux (R275C/beta1): -0.033 | log fold change Tl+ flux (R275C/beta2Delta): 0.0321 | log fold change Tl+ flux (R275C/beta4): -0.0698 | log fold change Tl+ flux (R275C/Slo1WT/beta2): -0.00284

Cc1ccc(-c2nc(N=CNOC(=O)c3ccc([N+](=O)[O-])cc3)sc2C)cc1Cl
log fold change Tl+ flux (F380Y): 0.0323 | log fold change Tl+ flux (F380Y/beta1): 0.126 (active) | log fold change Tl+ flux (F380Y/beta2Delta): 0.0425 | log fold change Tl+ flux (F380Y/beta4): 0.147 (active) | log fold change Tl+ flux [1]: 0.102 | log fold change Tl+ flux (R275C): 0.00635 | log fold change Tl+ flux (R275C/beta1): 0.0986 | log fold change Tl+ flux (R275C/beta2Delta): 0.13 (active) | log fold change Tl+ flux (R275C/beta4): 0.142 (active) | log fold change Tl+ flux (R275C/Slo1WT/beta2): 0.0243

FC(F)(F)c1ccc(-c2csc(C3(c4ccc(Cl)cc4Cl)CC3)n2)cc1
log fold change Tl+ flux (F380Y): -0.0289 | log fold change Tl+ flux (F380Y/beta1): 0.000911 | log fold change Tl+ flux (F380Y/beta2Delta): 0.0443 | log fold change Tl+ flux (F380Y/beta4): -0.0216 | log fold change Tl+ flux [1]: 0.0176 | log fold change Tl+ flux (R275C): -0.00802 | log fold change Tl+ flux (R275C/beta1): 0.0119 | log fold change Tl+ flux (R275C/beta2Delta): -0.00666 | log fold change Tl+ flux (R275C/beta4): 0.0455 | log fold change Tl+ flux (R275C/Slo1WT/beta2): -0.0337

Clc1ccc(Sc2cn[nH]c2-c2ccc3c(c2)OCCO3)cc1
log fold change Tl+ flux (F380Y): -0.025 | log fold change Tl+ flux (F380Y/beta1): -0.0285 | log fold change Tl+ flux (F380Y/beta2Delta): -0.0116 | log fold change Tl+ flux (F380Y/beta4): 0.0103 | log fold change Tl+ flux [1]: -0.102 | log fold change Tl+ flux (R275C): 0.0336 | log fold change Tl+ flux (R275C/beta1): -0.00464 | log fold change Tl+ flux (R275C/beta2Delta): -0.0611 | log fold change Tl+ flux (R275C/beta4): -0.0292 | log fold change Tl+ flux (R275C/Slo1WT/beta2): -0.0512
